Assay outcomes (PubChem)
An excerpt weighted towards active compounds, which were near 0.99% of everything screened.
TRPML1 agonist – activates the human TRPML1 channel; Q9GZU1; TRPML1-expressing cells, Ca2+ dye fluorescence, FDSS; activation, % (concentration not given with the values); 410,000 tested, 0.12% active; AID 624414; in the data active means activation above about 50%; inconclusive means mostly about 30% to 49%
Target sequence (Q9GZU1 whole entry, looked up): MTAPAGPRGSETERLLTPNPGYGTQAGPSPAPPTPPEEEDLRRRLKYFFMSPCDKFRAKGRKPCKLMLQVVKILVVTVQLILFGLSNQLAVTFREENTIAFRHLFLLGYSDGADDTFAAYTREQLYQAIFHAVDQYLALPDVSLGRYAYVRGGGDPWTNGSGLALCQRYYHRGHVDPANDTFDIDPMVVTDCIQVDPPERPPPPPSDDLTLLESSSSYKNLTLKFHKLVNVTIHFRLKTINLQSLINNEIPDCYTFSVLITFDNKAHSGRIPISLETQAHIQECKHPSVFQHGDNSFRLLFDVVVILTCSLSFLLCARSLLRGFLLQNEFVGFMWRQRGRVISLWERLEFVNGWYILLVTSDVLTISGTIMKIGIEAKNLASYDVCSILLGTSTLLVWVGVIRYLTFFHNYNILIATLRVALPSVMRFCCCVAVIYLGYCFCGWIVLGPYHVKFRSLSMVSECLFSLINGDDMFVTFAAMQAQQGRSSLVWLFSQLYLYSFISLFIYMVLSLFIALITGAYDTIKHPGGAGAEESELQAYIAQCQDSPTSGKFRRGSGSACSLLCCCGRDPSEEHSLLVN
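Tetracycline-induced TRPML1-DL cells are seeded and incubated overnight before loading with a no-wash Ca2+ dye and quencher. Agonist activity is taken from the 110 s fluorescence read following compound pin-transfer on an FDSS, before EC80 54-4 challenge.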
TRHR PAM – TRH receptor (human) allosteric enhancement; TRHR cells, fluo-8 calcium fluorescence, EC20 TRH enhancement; enhancement, % at 2 µM; 360,000 tested, 0.66% active; AID 493056; in the data active means enhancement above about 30%
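Enhancer read-out: after compound pinning and an initial kinetic agonist-mode read, an EC20 of TRH (10 nM final) was injected and fluo-8 calcium signal (Ex 480/Em 530) followed at 1 s/cycle for 100 cycles in TRHR-expressing cells.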
TRHR ag – agonists of human TRH receptor | 360,000 tested, 0.18% active | TRHR cells, calcium flux fluo-8, FDSS agonist mode | activation, % at 2 µM | P34981 | AID 493084; in the data active means activation above about 30%
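Fluo-8-loaded TRHR cells; 10 s baseline, compound added, kinetic Ca2+ fluorescence read 1/s, agonist mode.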
TRPV1 agonist – human TRPV1 agonism | Q8NER1 | TRPV1-expressing cells, Fluo-8 calcium influx, agonist mode | activation, % at 8.33 µM | 320,000 tested, 0.19% active | AID 540275; in the data active means activation above about 80%; inconclusive means between about 30% and that limit
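TRPV1-expressing cells were cultured overnight at 35.5C and loaded with Fluo-8 calcium dye for 40 to 90 min at room temperature. After a 10 s baseline, compound was added and calcium influx was read kinetically for 3 min (ex 480/em 520 nm).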
TRPV1 PAM – human TRPV1 potentiation | 320,000 tested, 0.02% active | potentiation, % at 8.33 µM | TRPV1-expressing cells, Fluo-8 calcium influx, capsaicin EC20 potentiation | AID 540277; in the data active means potentiation above about 80%; inconclusive means between about 30% and that limit
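TRPV1-expressing cells were cultured overnight at 35.5C and loaded with Fluo-8 calcium dye for 40 to 90 min at room temperature. After a 10 s baseline, compound was added and calcium influx was read kinetically for 3 min (ex 480/em 520 nm).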
TRPML1 inh – blocks the human TRPML1 channel; Q9GZU1; TRPML1-inducible cells, Ca2+ dye fluorescence, FDSS; stronger effect = lower value; inhibition of EC80 agonist-evoked calcium signal; activity change, negative = inhibition, % (test concentration not listed); 390,000 tested, 0.02% active; AID 624415; in the data active means activity change below about -50%; inconclusive means between about -30% and that limit;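 further: stimulus is agonist 54-4 at its EC80 concentration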
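Calcium fluorescence in TRPML1-DL cells induced overnight with Tet: a 110 s read after compound pin addition, then a 110 s antagonist read after challenge with 54-4 at 4 uM final (EC80).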
Numbers stand for hits.

`CN(C)CCNC(=O)CN1C(=O)CCn2nc(-c3cn(C)c4ccccc34)cc21` gave TRPML1 agonist inactive, TRHR PAM inactive, TRHR ag inactive and TRPML1 inh inactive.
For O=C(CNC(=O)c1ccc(Cl)cc1Cl)NCCCn1ccnc1 the results were TRPML1 agonist inactive, TRHR PAM 31, TRHR ag inactive, TRPV1 agonist inactive, TRPV1 PAM inactive and TRPML1 inh inactive.
O=c1ccc2c(-c3ccccc3)c3ccc(O)cc3oc-2c1 was read as TRPML1 agonist 139, TRHR PAM inactive, TRHR ag inactive, TRPV1 agonist inactive, TRPV1 PAM inactive and TRPML1 inh inconclusive.
For CC(NC(=S)Nc1ccccc1Cl)C(c1ccccc1)N1CCOCC1 (stereo not given) the results were TRPML1 agonist 80, TRHR PAM inactive, TRHR ag inactive, TRPV1 agonist inactive, TRPV1 PAM inactive and TRPML1 inh inactive.
Cc1ccc2oc(-c3ccc(C)c(NC(=O)COc4ccc(Cl)cc4C)c3)nc2c1 was read as TRPML1 agonist inactive.
Screening COc1[nH]c(/N=C/c2ccco2)c(C#N)c1C#N returned TRPML1 agonist inactive.
For Cc1ccc2nc(NC(=O)CS(=O)(=O)Cc3ccccc3)sc2c1 the results were TRPML1 agonist inactive, TRHR PAM inactive, TRHR ag inactive, TRPV1 agonist 84.6, TRPV1 PAM inactive and TRPML1 inh inactive.
For Cc1ccccc1OCC(=O)Nc1cc(C)c(O)c(-c2nc3ccccc3o2)c1 the results were TRPML1 agonist inactive.
For CCc1c(C)c2cc(Cl)c(O)c(CN(CC)CC)c2oc1=O the results were TRPML1 agonist inactive, TRHR PAM 38, TRHR ag inactive, TRPV1 agonist inactive, TRPV1 PAM inactive and TRPML1 inh inactive.
O=C(CSc1cc(Cl)ccc1Cl)NCCCn1ccnc1 was read as TRPML1 agonist inactive, TRHR PAM inactive, TRHR ag inactive, TRPV1 agonist inactive, TRPV1 PAM inconclusive and TRPML1 inh inactive.
`Cc1cccc(NC(=O)N2CCC(n3nnc4cc(C)ccc43)CC2)c1` gave TRPML1 agonist inactive, TRHR PAM inactive, TRHR ag inactive, TRPV1 agonist inconclusive, TRPV1 PAM inactive and TRPML1 inh inactive.
`NC(=O)c1ccc(NC(=O)CNCc2ccccc2Cl)cc1` gave TRPML1 agonist inactive, TRHR PAM inactive, TRHR ag inactive, TRPV1 agonist inactive, TRPV1 PAM inactive and TRPML1 inh inactive.
`Cc1cc2ccccc2c[n+]1C` gave TRPML1 agonist inactive.
COCCNC(=O)CCc1nnc2ccc(N3CCC(C)CC3)nn12 was read as TRHR PAM 31, TRHR ag inactive, TRPV1 agonist inactive and TRPV1 PAM inactive.
`O=C(NCC1COc2ccccc2O1)c1cccs1` (stereo not given) gave TRPML1 agonist inactive, TRHR PAM inactive, TRHR ag inactive, TRPV1 agonist inactive, TRPV1 PAM inactive and TRPML1 inh inactive.
c1ccc(Oc2ccc(-c3ccnc4nc(N5CCOCC5)nn34)cc2)cc1 was read as TRPML1 agonist inactive, TRHR PAM 33, TRHR ag inactive, TRPV1 agonist inconclusive, TRPV1 PAM inactive and TRPML1 inh inactive.
For CCOC(=O)C(C)Sc1ccc2nnc(-c3ccc(OCC)cc3)n2n1 (stereo not given) the results were TRPML1 agonist inactive.
For CCc1cc2c(s1)c1cnn(Cc3ccccc3F)c(=O)c1n2C the results were TRHR PAM inactive and TRHR ag inactive.
Screening COc1ccc(-c2c(C)c3ccc(O)cc3oc2=O)cc1OC returned TRPML1 agonist inactive, TRHR PAM inactive, TRHR ag inactive, TRPV1 agonist inactive, TRPV1 PAM inactive and TRPML1 inh inactive.
CCN1CCN(c2cc(=O)n(C3CCCCC3)c(=O)[nH]2)CC1 was read as TRPML1 agonist inactive, TRHR PAM 34, TRHR ag inactive, TRPV1 agonist inactive, TRPV1 PAM inactive and TRPML1 inh inactive.
Screening O=C1C(=O)C(c2cc(O)c(O)c(O)c2)Oc2cc(O)cc(O)c21 (stereo not given) returned TRPML1 agonist inactive.
`O=C1CN(C(=O)COC(=O)CCSc2ccccc2Cl)c2ccccc2N1` gave TRPML1 agonist inactive, TRHR PAM 33, TRHR ag inactive, TRPV1 agonist inactive, TRPV1 PAM inactive and TRPML1 inh inactive.
O=c1c2[nH]c3cc(Br)sc3c2cnn1Cc1ccccc1F was read as TRHR PAM inactive and TRHR ag inactive.
Cc1c(C2(c3cc(C(C)C)c(O)c(Br)c3C)OS(=O)(=O)c3ccccc32)cc(C(C)C)c(O)c1Br was read as TRPML1 agonist inactive.
Screening CCOc1cc(/C=N/NC(=O)c2ccc(CN3CCOCC3)cc2)ccc1OC returned TRPML1 agonist inactive, TRHR PAM inactive, TRHR ag inactive, TRPV1 agonist inactive, TRPV1 PAM inactive and TRPML1 inh inactive.
For Cn1ccc2c(N3CCCC3)cc3c(c21)C1CCC3C1 (stereo not given) the results were TRPML1 agonist inactive and TRPML1 inh inactive.
`Cc1ccc(NC(=O)c2ccc3c(c2)OCO3)cc1Cl` gave TRPML1 agonist inactive, TRHR PAM inactive, TRHR ag inactive, TRPV1 agonist 83, TRPV1 PAM inactive and TRPML1 inh inactive.
Screening CCS(=O)(=O)N1CC(=O)N(c2ccc(C)c(C)c2)C(C)(C(=O)NC2CCCCC2)C1 (stereo not given) returned TRPML1 agonist inactive, TRHR PAM 42, TRHR ag inactive and TRPML1 inh inactive.
`COc1ccc(CNS(=O)(=O)CCNC(=O)c2ccccc2)cc1` gave TRPML1 agonist inactive, TRHR PAM inactive, TRHR ag inactive, TRPV1 agonist inactive, TRPV1 PAM inactive and TRPML1 inh inactive.
For Cc1ccnc2c(N)cccc12 the results were TRPML1 agonist inactive.
Screening COc1ccc(N2CCN(C(C)C(=O)Nc3nnc(C)s3)CC2)cc1 (stereo not given) returned TRPML1 agonist inactive, TRHR PAM 32, TRHR ag inactive, TRPV1 agonist inactive, TRPV1 PAM inactive and TRPML1 inh inactive.
Nc1ccc2nc3c(=O)n(C4CCCCC4)c(=O)[nH]c3nc2c1 was read as TRPML1 agonist 80, TRHR PAM inactive, TRHR ag 128, TRPV1 agonist inconclusive, TRPV1 PAM inactive and TRPML1 inh inactive.
Screening COc1cccc(CNn2c(-c3cccc(C)c3)nc3ccccc3c2=O)c1 returned TRPML1 agonist inactive, TRHR PAM 37, TRHR ag inactive, TRPV1 agonist inconclusive, TRPV1 PAM inactive and TRPML1 inh inactive.
CC(C)(C)n1ncc2c(=O)n(Cc3ccc(F)cc3)cnc21 was read as TRPML1 agonist inactive and TRPML1 inh inactive.
C=CC[n+]1cccc2cc(Br)ccc21 was read as TRPML1 agonist inactive.
For N#CC(C#N)=C(N)CSc1cccc[n+]1[O-] the results were TRPML1 agonist inactive, TRHR PAM 35, TRHR ag inactive, TRPV1 agonist inactive, TRPV1 PAM inactive and TRPML1 inh inactive.
